# Results taken from the supplement of paper PMC8728848.
# About 410 targets per protein were measured; listed, in parts, are those with the strongest signals and a random draw of the rest.
# Experiments:
# Test in all cases: glycan array binding signal (z-score within array); higher = stronger binding
# Conditions in all cases: glycan notation: IUPAC condensed, linker removed
# [1] = molecular target: Gal(b1-4)GlcNAc(b1-3)[GlcNAc(b1-6)]Gal(b1-4)GlcNAc
# Summary of the method: (§1)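 The binding signal is a Z-score computed within each array and averaged over linkers. Arrays of the same protein sequence at different concentrations or buffers were also averaged together. Data originate from 3228 arrays in the Consortium for Functional Glycomics database, kept only where the protein sequence was available.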
# [2] = molecular target: Gal(b1-4)GlcNAc(b1-6)Gal(b1-4)GlcNAc
# Summary of the method: as §1
# Gal(b1-4)GlcNAc6P = molecular target: Gal(b1-4)GlcNAc6P
# Summary of the method: as §1
# GalNAc4S6S(b1-4)GlcNAc = molecular target: GalNAc4S6S(b1-4)GlcNAc
# Summary of the method: as §1
# [3] = molecular target: Glc(a1-4)Glc(a1-4)Glc(a1-4)Glc
# Summary of the method: as §1
# [4] = molecular target: GlcNAc(b1-2)Man(a1-3)[GlcNAc(b1-4)][GlcNAc(b1-2)Man(a1-6)]Man(b1-4)GlcNAc(b1-4)GlcNAc
# Summary of the method: as §1
# [5] = molecular target: GlcNAc(b1-3)Gal(b1-4)GlcNAc(b1-3)Gal(b1-4)GlcNAc(b1-3)Gal(b1-4)GlcNAc(b1-2)Man(a1-3)[GlcNAc(b1-3)Gal(b1-4)GlcNAc(b1-3)Gal(b1-4)GlcNAc(b1-3)Gal(b1-4)GlcNAc(b1-2)Man(a1-6)]Man(b1-4)GlcNAc(b1-4)[Fuc(a1-6)]GlcNAc
# Summary of the method: as §1
# GlcNAc(b1-3)Man = molecular target: GlcNAc(b1-3)Man
# Summary of the method: as §1
# [6] = molecular target: GlcNAc(b1-4)GlcNAc(b1-4)GlcNAc
# Summary of the method: as §1
# [7] = molecular target: Kdn(a2-3)Gal(b1-4)[Fuc(a1-3)]GlcNAc
# Summary of the method: as §1
# MurNAc(b1-4)GlcNAc = molecular target: MurNAc(b1-4)GlcNAc
# Summary of the method: as §1
# [8] = molecular target: Neu5Ac(a2-3)Gal(b1-3)GlcNAc
# Summary of the method: as §1
# [9] = molecular target: Neu5Ac(a2-3)Gal(b1-3)GlcNAc(b1-2)Man(a1-3)[GlcNAc(b1-4)][Neu5Ac(a2-3)Gal(b1-3)GlcNAc(b1-2)Man(a1-6)]Man(b1-4)GlcNAc(b1-4)GlcNAc
# Summary of the method: as §1
# [10] = molecular target: Neu5Ac(a2-3)Gal(b1-4)GlcNAc(b1-2)Man(a1-3)[Neu5Ac(a2-3)Gal(b1-4)GlcNAc(b1-2)Man(a1-6)]Man(b1-4)GlcNAc(b1-4)GlcNAc
# Summary of the method: as §1
# [11] = molecular target: Neu5Ac(a2-3)Gal(b1-4)GlcNAc(b1-2)[Neu5Ac(a2-3)Gal(b1-4)GlcNAc(b1-6)]Man(a1-6)[Neu5Ac(a2-3)Gal(b1-4)GlcNAc(b1-2)Man(a1-3)]Man(b1-4)GlcNAc(b1-4)GlcNAc
# Summary of the method: as §1
# [12] = molecular target: Neu5Ac(a2-3)Gal(b1-4)GlcNAc(b1-3)GalNAc
# Summary of the method: as §1
# [13] = molecular target: Neu5Ac(a2-3)Gal6S(b1-4)GlcNAc
# Summary of the method: as §1
# [14] = molecular target: Neu5Ac(a2-3)[GalNAc(b1-4)]Gal(b1-4)Glc
# Summary of the method: as §1
# [15] = molecular target: Neu5Ac(a2-6)Gal(b1-3)GlcNAc(b1-3)[Gal(b1-4)GlcNAc(b1-6)]Gal(b1-4)Glc
# Summary of the method: as §1
# [16] = molecular target: Neu5Ac(a2-6)Gal(b1-4)GlcNAc
# Summary of the method: as §1
# [17] = molecular target: Neu5Ac(a2-6)Gal(b1-4)GlcNAc(b1-2)Man(a1-6)[Man(a1-3)]Man(b1-4)GlcNAc(b1-4)GlcNAc
# Summary of the method: as §1
# [18] = molecular target: Neu5Ac(a2-6)Gal(b1-4)GlcNAc(b1-2)[Neu5Ac(a2-6)Gal(b1-4)GlcNAc(b1-4)]Man(a1-3)[GlcNAc(b1-4)][Neu5Ac(a2-6)Gal(b1-4)GlcNAc(b1-2)[Neu5Ac(a2-6)Gal(b1-4)GlcNAc(b1-6)]Man(a1-6)]Man(b1-4)GlcNAc(b1-4)GlcNAc
# Summary of the method: as §1
# [19] = molecular target: Neu5Ac(a2-6)Gal(b1-4)GlcNAc(b1-6)[Gal(b1-3)]GalNAc
# Summary of the method: as §1
# [20] = molecular target: Neu5Ac(a2-6)GalNAc(b1-4)GlcNAc6S
# Summary of the method: as §1
# [21] = molecular target: Neu5Ac(a2-8)Neu5Ac(a2-3)[GalNAc(b1-4)]Gal(b1-4)Glc
# Summary of the method: as §1
# [22] = molecular target: Neu5Ac(a2-8)Neu5Ac(a2-8)Neu5Ac(a2-3)Gal(b1-4)Glc
# Summary of the method: as §1
# [23] = molecular target: Neu5Ac9Ac(a2-6)Gal(b1-4)GlcNAc
# Summary of the method: as §1
# [24] = molecular target: Neu5Gc(a2-8)Neu5Gc(a2-3)Gal(b1-4)GlcNAc(b1-3)Gal(b1-4)GlcNAc
# Summary of the method: as §1
binder,measurement,setting,value
Sp8391B-bot-388-20-388 (Bacteroides ovatus) (protein) GCQNNDENEQHYDNKLFISASNFTKEILFKAGDTNVETGLSVAIAKPEEHDIKVTMSPAPELLSTYKLAYYDETAVLLSEEHYSMPETSTTIKSGSIVSPELPIEFINTGELDIKTTYVLPVTIKSVEGIGVLQSAKTYYYVFRGASLINVVCNISRNRAYPDFKNDSKFNNLTENTMEILFKANSFPNTLNTLMGIESNYLLRIGDATIPNNQLQVATSVNNCTSADLQLESGKWYHVAVAFNKGNVKVYINGVEKLSGSTGKSSVSLGAKHTNEEDGSRCFWVGYSYKDDRYFDGVVSEVRIWNRALTAEEIQATNHFYTIEPESEGLIAYWKFDEGSGTVAKDYSVSGYDLTIEKEPKWESVSLPQ,glycan array binding signal (z-score),[1],0.193
same,glycan array binding signal (z-score),[2],0.486
same,glycan array binding signal (z-score),Gal(b1-4)GlcNAc6P,0.015
same,glycan array binding signal (z-score),GalNAc4S6S(b1-4)GlcNAc,-0.043
same,glycan array binding signal (z-score),[3],-0.549
same,glycan array binding signal (z-score),[4],-0.101
same,glycan array binding signal (z-score),[5],2.65
same,glycan array binding signal (z-score),GlcNAc(b1-3)Man,0.083
same,glycan array binding signal (z-score),[6],-0.077
same,glycan array binding signal (z-score),[7],1.91
same,glycan array binding signal (z-score),MurNAc(b1-4)GlcNAc,-0.265
same,glycan array binding signal (z-score),[8],-0.213
same,glycan array binding signal (z-score),[9],-0.652
same,glycan array binding signal (z-score),[10],-0.533
same,glycan array binding signal (z-score),[11],0.918
same,glycan array binding signal (z-score),[12],-0.435
same,glycan array binding signal (z-score),[13],-0.501
same,glycan array binding signal (z-score),[14],0.131
same,glycan array binding signal (z-score),[15],6.14
same,glycan array binding signal (z-score),[16],-0.355
same,glycan array binding signal (z-score),[17],0.075
same,glycan array binding signal (z-score),[18],2.53
same,glycan array binding signal (z-score),[19],-0.211
same,glycan array binding signal (z-score),[20],-0.019
same,glycan array binding signal (z-score),[21],0.19
same,glycan array binding signal (z-score),[22],0.117
same,glycan array binding signal (z-score),[23],-0.27
same,glycan array binding signal (z-score),[24],-1.02
